# Source: PMC5227109
# Biological target: Sister chromatid cohesion protein 2 (UniProt Q04002)
# Assay: cross-link between two proteins; cross-linking mass spectrometry
# UniProt Q04002, sequence (Q04002 whole entry): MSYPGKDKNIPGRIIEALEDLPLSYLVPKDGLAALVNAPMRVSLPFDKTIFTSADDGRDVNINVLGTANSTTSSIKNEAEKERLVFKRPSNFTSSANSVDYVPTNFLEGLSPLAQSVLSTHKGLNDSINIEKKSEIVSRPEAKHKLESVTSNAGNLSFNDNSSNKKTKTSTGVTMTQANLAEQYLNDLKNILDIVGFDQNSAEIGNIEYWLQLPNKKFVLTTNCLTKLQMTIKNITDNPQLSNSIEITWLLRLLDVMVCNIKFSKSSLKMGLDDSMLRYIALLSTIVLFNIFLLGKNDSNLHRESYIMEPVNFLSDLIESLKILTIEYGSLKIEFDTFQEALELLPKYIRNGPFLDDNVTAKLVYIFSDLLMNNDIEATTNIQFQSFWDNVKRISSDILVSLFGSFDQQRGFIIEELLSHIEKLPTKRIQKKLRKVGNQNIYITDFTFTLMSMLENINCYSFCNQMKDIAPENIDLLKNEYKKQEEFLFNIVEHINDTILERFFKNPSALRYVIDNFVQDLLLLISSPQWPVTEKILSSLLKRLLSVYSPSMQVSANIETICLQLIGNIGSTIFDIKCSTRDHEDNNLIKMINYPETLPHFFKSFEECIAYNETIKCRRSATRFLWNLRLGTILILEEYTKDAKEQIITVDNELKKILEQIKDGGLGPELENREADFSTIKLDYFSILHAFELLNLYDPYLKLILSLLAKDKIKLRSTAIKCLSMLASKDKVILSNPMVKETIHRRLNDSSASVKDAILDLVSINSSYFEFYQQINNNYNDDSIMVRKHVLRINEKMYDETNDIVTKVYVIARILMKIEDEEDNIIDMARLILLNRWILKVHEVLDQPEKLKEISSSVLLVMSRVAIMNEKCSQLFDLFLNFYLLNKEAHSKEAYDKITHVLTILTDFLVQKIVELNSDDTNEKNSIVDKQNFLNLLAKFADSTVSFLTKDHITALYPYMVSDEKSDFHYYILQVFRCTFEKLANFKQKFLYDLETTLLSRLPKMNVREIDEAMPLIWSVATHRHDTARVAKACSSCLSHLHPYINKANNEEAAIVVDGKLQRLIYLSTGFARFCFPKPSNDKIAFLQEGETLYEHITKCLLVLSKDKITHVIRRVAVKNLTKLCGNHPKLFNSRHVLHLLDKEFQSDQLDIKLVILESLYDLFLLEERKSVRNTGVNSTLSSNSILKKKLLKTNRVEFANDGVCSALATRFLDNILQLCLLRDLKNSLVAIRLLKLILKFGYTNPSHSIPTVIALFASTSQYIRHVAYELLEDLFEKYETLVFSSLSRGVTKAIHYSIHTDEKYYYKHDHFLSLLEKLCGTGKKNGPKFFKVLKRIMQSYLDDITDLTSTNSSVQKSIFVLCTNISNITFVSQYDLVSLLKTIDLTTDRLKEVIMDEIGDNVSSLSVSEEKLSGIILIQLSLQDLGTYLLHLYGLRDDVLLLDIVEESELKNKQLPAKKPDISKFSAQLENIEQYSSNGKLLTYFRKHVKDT
substance,measurement,value
"MAU2 chromatid cohesion factor homolog, P40090",listed as a hit,yes
